From PubChem BioAssay (NCI)
The panel holds about 83,000 compounds, 20% with a hit somewhere; the sample as a whole holds those more often.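 Negative percent growth values reflect cell death: -40 means 40% of the cells present at the start died, and -100 means all died.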 Unmarked numbers belong to inactive results. Active and inactive are the calls of the source. How the source made its calls: active means growth percent below 10; inactive means the rest.

Tested on: NCI-H226 lung
Test: NCI-60 one-dose screen, 48 h (100 = growth as untreated, 0 = no growth, -100 = all killed)
Settings: 10 µM unless noted

Structure (SMILES)	growth
Nc1ncnc2c1ccn2-c1cccc(NC(=O)c2cccc(C(F)(F)F)c2)c1	70.2%
COc1ccc(-c2nnc(SCC(=O)Nc3ccc(C(=O)/C=C/c4ccccc4)cc3)o2)cc1OC	89%
CCCCCCCCCCCCCCCCCCNCc1ccc(Cl)cc1	4.03% (active)
Clc1ccc2c(c1)nnn1c3ncccc3c(Br)c21	90.1%
CCCOC(=O)c1ccc([N+](=O)[O-])o1	109%
[2H]c1nc(Nc2ncc(F)c(-c3cc(F)c4nc(C)n(C(C)C)c4c3)n2)c([2H])c([2H])c1CN1CCN(CC)CC1	41.5%
COc1ccccc1N1CCN(CC(O)COc2c(Br)c(Br)c(Br)c3c2OC(C)(C)C3)CC1 (stereo unspecified)	45%
CCOC(=O)c1noc2c1CCc1cn(Cc3cc(OC)cc(OC)c3)cc1-2	101%
O=C1c2ccccc2C(=O)c2c(NCCN=Cc3c(O)ccc4ccccc34)cccc21	91.7%
Cc1[nH]n(C(=O)c2ccncc2)c(=O)c1N=Nc1ccc(S(=O)(=O)Nc2ccncn2)cc1	90%
O=C(Nc1ccc(Cl)c(Cl)c1)Nc1ccc(Cl)c([N+](=O)[O-])c1	1.2% (active)
COc1ccc(-c2cnc(-c3ccc(F)cc3)[nH]2)cc1	85.4%

Tested on: NCI-H322M lung
Test: as above
Settings: 10 µM unless noted

Structure (SMILES)	growth
CN(C)CCNc1nc2ccccc2c2c(=O)c3ccccc3sc12	43.1%
Nc1nc2ccc(CNc3ccc(C(=O)NC(CC(=O)O)C(=O)O)cc3)cc2c(=O)[nH]1 (stereo unspecified)	55.7%
CC12CCC3C(CCC4CC(O)CCC43C)C1C/C(=C/O)C(=O)O2 (stereo unspecified)	107%
COc1cc(/C=C/C(=O)c2ccc(Oc3ncnc4ccccc34)cc2)cc(OC)c1OC	69.5%
Nc1n[nH]c2cccc(C#Cc3cccc(NC(=O)c4cccc(C(F)(F)F)c4)c3)c12	46.5%
COc1ccc(-c2nn(-c3ccc(NC(=O)c4ccc(Cl)c(C(F)(F)F)c4)cc3)cc2-c2ccncc2)cc1Cl	51.5%
CCCN1C(=O)CSC1=Nc1ccc2cc3ccc(N=C4SCC(=O)N4CCC)cc3nc2c1	86.4%
CCOC(=O)C1=C(N)Oc2cc(OC)ccc2C1c1ccc(F)c(F)c1 (stereo unspecified)	46.8%
CC(C(C(=O)N1CCCCC1)N1CCCCC1)N1CCCCC1 (stereo unspecified)	119%
COc1ccc2c(-c3ccc(F)cc3)c(C#N)c(=NC(C)=O)oc2c1	58.2%
COc1ccc(-c2nnc(SCC(=O)Nc3ccc(C(=O)/C=C/c4ccc(Cl)cc4)cc3)o2)cc1OC	87.4%
COc1cccc(/C=N/C(=S)NC2(C)C3CCC(C3)C2(C)C)c1O (stereo unspecified)	73.1%
CC1(C)N=C(N)N=C(N)N1c1ccc(OCC(=O)Nc2ccccc2)c(Cl)c1	40.2%
FC(F)(F)c1cn(CCN2CCOCC2)c2ncnc(Cl)c12	87.4%
COc1ccc(-c2nn(-c3ccc(NC(=O)Nc4cc(C(F)(F)F)cc(C(F)(F)F)c4)cc3)cc2-c2ccncc2)cc1Cl	30.9%
O=C(CNc1cccnc1)Nc1ccc(C(=O)/C=C/c2ccc(Cl)cc2)cc1	95.9%
CCc1ccc(C2=C/C(=C/c3ccc(Cl)cc3)C(=O)N2CCc2ccc(S(N)(=O)=O)cc2)cc1	54.3%
O=C(Nc1ccc(-n2ccc3c(NC(=O)c4ccccc4)nccc32)cc1)c1cccc(C(F)(F)F)c1	48.8%
O=S(=O)(CCN1CCOCC1)Nc1cc(-c2ccc3ncnc(Nc4ccc(F)c(Cl)c4)c3c2)cnc1Cl	0.347% (active)
CCC1S/C(=N\N=C(/C)c2cc3ccccc3o2)N(c2ccccc2)C1=O (stereo unspecified)	92.2%

Structure (SMILES)	growth
COc1cccc(-c2nc3sccn3c2-c2ccnc(NCCNC(=O)c3ccccc3)n2)c1	110%
NC(N)=N/N=C/c1ccc([N+](=O)[O-])cc1	93.5%
C#C[C@@]1(O)[C@@H](CO)O[C@@H](n2cc(Br)c3c(Cl)ccnc32)[C@@H]1O	11.7%
CCOC(=O)C(C)(CSSCC(C)(NC(=O)c1ccc2ccccc2c1)C(=O)OCC)NC(=O)c1ccc2ccccc2c1 (stereo unspecified)	96.7%
O=C(C[n+]1cccc(Br)c1)c1ccc2c(c1)CCCC2	101%
CCC(C)Nc1ccc(N)cc1 (stereo unspecified)	53.3%
Cc1cn(-c2nc3c(c(NCc4ccccc4)n2)COCC3)c2cccc(C(N)=O)c12	98.8% [0.5 µM]
Nc1ncnc2c1ccn2-c1cccc(NC(=O)c2cccc(C(F)(F)F)c2)c1	55.8%
COc1ccc(-c2nnc(SCC(=O)Nc3ccc(C(=O)/C=C/c4ccccc4)cc3)o2)cc1OC	90.8%
CCCCCCCCCCCCCCCCCCNCc1ccc(Cl)cc1	9.39% (active)
Clc1ccc2c(c1)nnn1c3ncccc3c(Br)c21	88.5%
CCCOC(=O)c1ccc([N+](=O)[O-])o1	108%
[2H]c1nc(Nc2ncc(F)c(-c3cc(F)c4nc(C)n(C(C)C)c4c3)n2)c([2H])c([2H])c1CN1CCN(CC)CC1	41.1%
COc1ccccc1N1CCN(CC(O)COc2c(Br)c(Br)c(Br)c3c2OC(C)(C)C3)CC1 (stereo unspecified)	59.9%
CCOC(=O)c1noc2c1CCc1cn(Cc3cc(OC)cc(OC)c3)cc1-2	102%
O=C1c2ccccc2C(=O)c2c(NCCN=Cc3c(O)ccc4ccccc34)cccc21	91.4%
Cc1[nH]n(C(=O)c2ccncc2)c(=O)c1N=Nc1ccc(S(=O)(=O)Nc2ccncn2)cc1	115%
O=C(Nc1ccc(Cl)c(Cl)c1)Nc1ccc(Cl)c([N+](=O)[O-])c1	6.27% (active)
COc1ccc(-c2cnc(-c3ccc(F)cc3)[nH]2)cc1	213%
